This is part of a sample that, as a whole, favours compounds with a hit. Of some 83,000 tested, about 20% had one in any assay.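 Single-dose data. Exposure time 48 hours. Values below 10 considered active.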 Values without a mark were called inactive. Activity calls are given as the source filed them.

The values that follow come from PubChem BioAssay (NCI).

Among the test systems are SK-MEL-2 melanoma; EKVX NSCLC; SN12C renal; UO-31 renal; TK-10 renal; ACHN renal; A498 renal; CCRF-CEM leukemia; MOLT-4 leukemia; SR leukemia.
Test in all cases: NCI-60 one-dose screen, 48 h (100 = growth as untreated, 0 = no growth, -100 = all killed)
What all share (conditions): 10 µM unless noted

In the case of `NC(=O)c1ccc(C2C3=C(CCCC3=O)OC3=C2C(=O)c2ccccc2C3=O)cc1` (stereo not given), the growth was 20.6% in the assay on SK-MEL-2 melanoma; 24.6% in the assay on EKVX NSCLC; -3.43% (active) in the assay with SN12C renal; 90.6% in the assay with UO-31 renal; 98.2% in the assay on TK-10 renal; 27.9% in the assay with ACHN renal. Further, the growth is 131% in the assay with A498 renal, 15% with CCRF-CEM leukemia, -17.4% (active) with MOLT-4 leukemia and 8.38% (active) in the assay on SR leukemia.

As to `O=C1C(=O)c2c(nc3ccc(C(F)(F)F)cn23)-c2ccccc21`, the growth with SK-MEL-2 melanoma is -67.1% (active); in the assay with EKVX NSCLC it was -72.5% (active); in the assay on SN12C renal, -84.4% (active); in the assay on UO-31 renal, -97.5% (active); in the assay on TK-10 renal it was -97.3% (active); in the assay with ACHN renal, -99.1% (active). For the same compound, the growth is -92.9% (active) in the assay with A498 renal, 0.668% (active) in the assay on CCRF-CEM leukemia, -33.1% (active) in the assay with MOLT-4 leukemia and -5.53% (active) in the assay on SR leukemia.

Consider `CCOCCc1c(O)nc(SC)[nH]c1=O`, for which the growth with SK-MEL-2 melanoma was -28.8% (active); in the assay on EKVX NSCLC, 121%; in the assay with SN12C renal it was 92.6%; in the assay with UO-31 renal, 83.9%; in the assay with TK-10 renal, 122%; with ACHN renal, 108%. Moreover, the growth in the assay with A498 renal is 85.7%; in the assay on CCRF-CEM leukemia it was 113%; in the assay on MOLT-4 leukemia, 116%; with SR leukemia it was 112%.

On to `CC(=O)Nc1ccc2c(c1)Cc1cc(F)ccc1-2`, for which the growth in the assay with SK-MEL-2 melanoma is 94.8%; in the assay with EKVX NSCLC it was 104%; in the assay with SN12C renal it was 107%; in the assay on UO-31 renal, 56.8%; in the assay on TK-10 renal, 104%; in the assay with ACHN renal, 104%. Besides, the growth was 73.2% in the assay on A498 renal, 99.1% in the assay with CCRF-CEM leukemia, 89.4% in the assay on MOLT-4 leukemia and 87.5% in the assay on SR leukemia.

On to `Cc1cc(O)cc(O)c1N=NC1=NCCS1`, for which the growth with SK-MEL-2 melanoma is 98.3%; in the assay with EKVX NSCLC it was 96.5%; in the assay with SN12C renal it was 109%; with UO-31 renal it was 89.9%; in the assay with TK-10 renal it was 135%; in the assay with ACHN renal, 97.3%. For the same compound, the growth in the assay with A498 renal is -6.58% (active); in the assay on CCRF-CEM leukemia it was 101%; in the assay on MOLT-4 leukemia, 94.1%; with SR leukemia, 97.1%.

Consider `COc1ccc(-c2cn(-c3ccc(Cl)cc3)c(=S)[nH]2)cc1OC`, for which the growth in the assay on SK-MEL-2 melanoma was 46.9%; in the assay with EKVX NSCLC, 74.7%; in the assay with SN12C renal, 74.3%; in the assay on UO-31 renal, 85.4%; in the assay on TK-10 renal, 72.8%; in the assay with ACHN renal, 67%. The growth was 94.4% in the assay on A498 renal, 84.4% with CCRF-CEM leukemia, 77.8% in the assay on MOLT-4 leukemia and 22.3% in the assay with SR leukemia.

On to `CC(=O)[C@@H]1CC[C@]2(C(=O)O)CC[C@]3(C)[C@H](CC[C@@H]4[C@@]5(C)Cc6c([nH]c7ccccc67)C(C)(C)[C@@H]5CC[C@]43C)[C@@H]12`, for which the growth is 79.5% with SK-MEL-2 melanoma; 42.3% in the assay on EKVX NSCLC; 69.3% with SN12C renal; 48.6% with UO-31 renal; 63.6% with TK-10 renal; 46.5% in the assay on ACHN renal. Also, the growth was 61.7% with A498 renal, 62.9% with CCRF-CEM leukemia, 49.6% in the assay with MOLT-4 leukemia and 73.5% in the assay with SR leukemia.

As to `CC(C)C1=C[C@@]23CC[C@H]4[C@](C)(COCCC#N)CCC[C@]4(C)[C@H]2C[C@@H]1[C@@H]1[C@H]3[C@@H](OCCC#N)CC[C@@H]1OCCC#N`, the growth with SK-MEL-2 melanoma is 24.5%; with EKVX NSCLC, 17.6%; in the assay with SN12C renal, 32.9%; with UO-31 renal it was 24.8%; with TK-10 renal, 37.7%; in the assay on ACHN renal, 25%. Besides, the growth is 67.7% in the assay on A498 renal, 34.3% with CCRF-CEM leukemia, 5.36% (active) in the assay on MOLT-4 leukemia and 15% with SR leukemia.

Consider `COc1ccc(C(=O)c2cc(OC)c(OC)c(OC)c2)cc1OC(=O)CCl`, for which the growth in the assay on SK-MEL-2 melanoma is 26.1%; in the assay on EKVX NSCLC, 70.2%; in the assay with SN12C renal it was 32%; in the assay on UO-31 renal, 44.8%; with TK-10 renal it was 63.6%; with ACHN renal, 40.2%. Further, the growth was 59.3% with A498 renal, 14.9% in the assay with CCRF-CEM leukemia, 18.4% in the assay on MOLT-4 leukemia and 13.4% in the assay on SR leukemia.

Consider `Cc1ccn2c3c(c(C(=O)O)c2c1)C(=O)c1ccccc1C3=O`, for which the growth with SK-MEL-2 melanoma was 68.9%; with EKVX NSCLC, 83%; in the assay with SN12C renal, 78.8%; in the assay on UO-31 renal, 63.7%; in the assay on TK-10 renal it was 142%; in the assay with ACHN renal, 86.2%. Moreover, the growth is 89.2% with A498 renal, 89.5% with CCRF-CEM leukemia, 84.8% in the assay with MOLT-4 leukemia and 80% with SR leukemia.

For the compound `Nc1c(C(=O)Nc2ccccc2Cl)sc2nc3c(cc12)CN(Cc1ccccc1)CC3`, the growth in the assay on SK-MEL-2 melanoma is 95.6%; with EKVX NSCLC, 93%; in the assay with SN12C renal it was 101%; in the assay on UO-31 renal, 99.7%; in the assay with TK-10 renal, 98.5%; with ACHN renal it was 104%. Also, the growth was 85.4% in the assay with A498 renal, 91.7% in the assay on CCRF-CEM leukemia, 89.6% in the assay with MOLT-4 leukemia and 87.1% with SR leukemia.

In the case of `O=C(CN1N=C(c2ccc(F)cc2)CCC1=O)Nc1nccs1`, the growth in the assay on SK-MEL-2 melanoma is 101%; with EKVX NSCLC, 98.3%; with SN12C renal, 96.9%; with UO-31 renal, 87.6%; in the assay on TK-10 renal, -95.6% (active); in the assay on ACHN renal, 107%. The growth in the assay on A498 renal is 84.1%; in the assay on CCRF-CEM leukemia, 94%; in the assay with MOLT-4 leukemia, 97.5%; with SR leukemia it was 92.8%.
